Screens (PubChem BioAssay)
PLC-gamma1 inh: inhibitors of human phospholipase C gamma1; P19174; actives 0.84% (n = 370,000); purified PLC-gamma1, fluorogenic substrate, fluorescence; inhibition, % at 12.2 µM; in the data active means inhibition above about 9.5%
AHR act: human AHR activation | AHR-responsive luciferase reporter cells, luminescence | activation, % at 5 µM | actives 2.5% (n = 320,000); in the data active means activation above about 47%
Target sequence (P35869 whole entry, looked up): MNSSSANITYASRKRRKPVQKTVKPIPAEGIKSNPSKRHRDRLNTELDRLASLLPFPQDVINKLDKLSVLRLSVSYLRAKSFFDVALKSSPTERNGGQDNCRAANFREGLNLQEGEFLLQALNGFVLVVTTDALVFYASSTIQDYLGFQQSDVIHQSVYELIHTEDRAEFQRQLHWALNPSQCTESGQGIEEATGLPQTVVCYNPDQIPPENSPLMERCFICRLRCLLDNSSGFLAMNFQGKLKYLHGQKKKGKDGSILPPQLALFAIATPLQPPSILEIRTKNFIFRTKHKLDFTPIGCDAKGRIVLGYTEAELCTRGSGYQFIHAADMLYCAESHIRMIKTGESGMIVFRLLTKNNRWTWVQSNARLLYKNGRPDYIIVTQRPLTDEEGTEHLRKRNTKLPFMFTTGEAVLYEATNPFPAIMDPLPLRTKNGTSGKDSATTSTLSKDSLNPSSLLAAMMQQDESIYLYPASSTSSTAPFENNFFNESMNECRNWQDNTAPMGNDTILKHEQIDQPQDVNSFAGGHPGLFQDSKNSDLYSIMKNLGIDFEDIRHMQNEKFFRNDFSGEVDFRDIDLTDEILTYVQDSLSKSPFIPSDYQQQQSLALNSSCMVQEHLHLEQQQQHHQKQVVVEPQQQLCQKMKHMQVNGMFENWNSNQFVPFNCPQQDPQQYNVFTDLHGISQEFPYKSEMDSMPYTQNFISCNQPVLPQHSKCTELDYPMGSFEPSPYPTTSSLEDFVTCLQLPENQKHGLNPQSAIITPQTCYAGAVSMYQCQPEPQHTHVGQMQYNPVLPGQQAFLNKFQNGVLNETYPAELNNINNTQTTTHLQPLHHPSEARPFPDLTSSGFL
HIF activator: HIF pathway transcriptional activation. U2OS HRE-luciferase reporter, luminescence; normalized: DMSO 0%, desferrioxamine 100%. activation, % at 7.5 µM (by protocol). actives 0.32% (n = 300,000). AID 1910;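 active means mean activation of at least 10% of the iron chelator positive control signal, with at least half of replicates also reaching 10%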
CR mimetic SO: caloric restriction mimetics inhibiting age-related superoxide in yeast; superoxide response (% of plate mean), % at 10 µM; AID 2690; S. cerevisiae aged cells, superoxide DHE fluorescence; hits give low values; actives 0.18% (n = 330,000);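 active means superoxide response under a set limit, about three screen SD below normal, cut at about 65% in these data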;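 further: yeast aged for seven days with compound at 30 °C before DHE staining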
HGIII-sPLA2 inh: Inhibits HGIII-sPLA2 liposome hydrolysis, primary screen. QFRET BODIPY PC-A2 liposome hydrolysis, fluorescence. actives 0.56% (n = 370,000). AID 743126. Q9NZ20. inhibition, % at 12.2 µM;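 active means inhibition above mean plus 3 SD of compounds lying within the high and low control bounds, cut at about 19% in these data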
PLC-beta3 inh: blocks human PLC-beta3 enzyme activity. Purified PLC-beta3, fluorogenic substrate, fluorescence. AID 720704. actives 0.18% (n = 370,000). Q01970. inhibition, % at 12.2 µM; in the data active means inhibition above about 11%
Large screens that a line does not name were inactive. A selection: hits, their analogues and other compounds. The true share with any hit is near 3.9%.

C#CCCC(=O)O[C@H]1CCC[C@@]2(C(=O)N(Cc3ccccc3)c3ccccc32)[C@H]1NC(=O)CCc1ccccc1	none (no result: AHR act, HIF activator, CR mimetic SO)
Cc1ccc(/C=N/NC(=O)c2c[nH]c3ccccc23)s1	AHR act 50
Nc1[nH]n(-c2ccccc2)c(=O)c1N=Nc1ccc(F)cc1	none (no result: AHR act, HIF activator, CR mimetic SO)
Cc1ccc(S(=O)(=O)Nc2cccc(C(=O)NCCN3CCOCC3)c2)cc1F	none (no result: HIF activator)
COc1cccc(/C=N/NC(=O)C(=O)N/N=C/c2cccc(OC)c2O)c1O	none (no result: AHR act, HIF activator, CR mimetic SO)
Cc1ccc2nc(SCC(=O)Nc3cc([N+](=O)[O-])ccc3F)[nH]c2c1	none
O=C(CSc1nnc(SCc2cccc3ccccc23)s1)Nc1ccccc1-c1ccccc1	none (no result: AHR act, HIF activator, CR mimetic SO)
O=C1C=C(C#Cc2ccccc2)C[C@@H](c2ccc(F)cc2)C1	none (no result: AHR act, HIF activator, CR mimetic SO)
CN(Cc1ccccc1)C(=O)c1cccc(NC(=O)Cc2ccc(NC(=O)C3CCCN(S(=O)(=O)c4cccc([N+](=O)[O-])c4)C3)cc2)c1 (configuration not stated)	none (no result: AHR act, HIF activator, CR mimetic SO)
O=C(OCc1ccccc1)[C@H](Cc1ccccc1)NC(=O)[C@@H]1CC=C[C@@H]2CCN(Cc3ccccc3)C(=O)[C@@H]21	none (no result: AHR act, HIF activator, CR mimetic SO)
COC(=O)C1=C(C)N(Cc2ccccc2C(F)(F)F)C(=NCc2ccccc2C(F)(F)F)NC1c1cccc(C(F)(F)F)c1 (configuration not stated)	none (no result: AHR act, HIF activator, CR mimetic SO)
CCOc1ccc(/C=N/Nc2ccccn2)cc1	none
Cc1noc(C)c1COc1ccccc1C(=O)NCc1ccco1	none (no result: HIF activator)
CCOc1ncccc1C(=O)Nc1ccc(F)c(Cl)c1	AHR act 61.2
c1ccc2c(NCCc3c[nH]c4ccccc34)c3ccccc3nc2c1	HIF activator 13.0
O=C(/C(=C/O)N=Nc1cccc(C(F)(F)F)c1)c1ccccc1	AHR act 75
CCN(CC)c1ccc(-c2nnc(SCC(=O)N(CCOC)c3c(N)n(CC(C)C)c(=O)[nH]c3=O)o2)cc1	none
O=[N+]([O-])c1cccc(-c2nc(NCc3ccccc3)c3ccccc3n2)c1	AHR act 88.1
CC(C)OC(=O)c1ccc(NCc2cc(O)ccc2O)cc1	HGIII-sPLA2 inh 22 (no result: AHR act, HIF activator, CR mimetic SO)
CCOc1ccc(NC(=O)CN(C)C(=O)CCc2ccccc2Cl)cc1OCC	none
COc1cc(C(=O)NCc2nnc(SCC(=O)NC3CCCC3)o2)cc(OC)c1OC	none
O=C1OC(Nc2cc(Br)cc3cccnc23)c2ccccc21 (configuration not stated)	PLC-gamma1 inh 10.8
CCN(CC)CCNC1=NCCn2c1cc1cc(OC)ccc12	AHR act 57.9
COC(=O)c1ccccc1NC(=O)c1cc2sccc2n1C	AHR act 65
Cc1ccc(N/N=C2\CS(=O)(=O)N(C)c3ccsc32)cc1	none
COc1cccc(C2c3c(oc4ccccc4c3=O)C(=O)N2Cc2ccco2)c1 (configuration not stated)	AHR act 82
COC(=O)CC[C@@H](/C=C/C(=O)OC(C)(C)C)Sc1ccc(C(C)(C)C)cc1	none (no result: AHR act, HIF activator, CR mimetic SO)
CCN(CC)C(=O)CSc1nc(N)c(C#N)c(-c2cccs2)c1C#N	AHR act 77.0
S=c1[nH]nc(-c2ccccc2)n1/N=C/c1ccc(-c2ccccc2Cl)o1	AHR act 52.8
CC(=O)c1sc(N/N=C\c2c(O)ccc3ccccc23)nc1C	AHR act 65
CCCCc1nnc(NC(=O)c2ccc3[nH]c(=O)c(=O)[nH]c3c2)s1	HIF activator 197
COc1cc(/C=N/Nc2nc3ccccc3[nH]2)ccc1O	AHR act 55
O=S1(=O)CC2c3ccccc3CCN2CN1Cc1ccc(F)cc1 (configuration not stated)	none (no result: AHR act, HIF activator, CR mimetic SO)
CN1CCC2(CC1)N=C(c1ccc(F)cc1)C(=S)N2C(=O)c1ccc(C(C)(C)C)cc1	HIF activator 191
CCOc1ccc(-n2c(SCC(=O)NN=Cc3ccc(C(=O)O)cc3)nnc2-c2cccnc2)cc1	none (no result: AHR act, HIF activator, CR mimetic SO)
CC(=O)OCCCN1CCC2(CCCCC2)C1=O	none (no result: AHR act, HIF activator, CR mimetic SO)
O=C(Nc1ccc(Oc2cccnc2)cc1)C1CCN(Cc2ccccc2F)CC1	none (no result: AHR act, CR mimetic SO)
O=C(CSc1nnc(-c2ccccn2)n1-c1ccccc1)Nc1cccc2ccccc12	none (no result: AHR act, HIF activator, CR mimetic SO)
Nn1c(-c2cccs2)nc2sc3c(c2c1=O)CCCC3	AHR act 58.1
COc1ccccc1C(c1nnnn1CC1CCCO1)N1CCC(C(N)=O)CC1 (configuration not stated)	HIF activator 14.9
Cc1csc(NC(=O)c2ccc3ccccc3n2)n1	AHR act 74
Cc1ccc2[nH]c(C)c(/C=N/Nc3nc4ccccc4s3)c2c1	AHR act 65.0
O=C(N/C(=C/c1ccc(Cl)cc1)c1nc2ccccc2[nH]1)c1ccco1	AHR act 70
O=C1CSC(=S)N1c1ccc(F)cc1	none (no result: PLC-gamma1 inh, HGIII-sPLA2 inh, PLC-beta3 inh)
Nc1nn2cc(-c3ccc(Br)cc3)nc2c2ccccc12	AHR act 65.5
CC(/C=C/c1ccc2c(c1)OCO2)=N\NC(=O)c1ccccc1	none
COc1cccc(/C=N/NC(=O)c2ccoc2C)c1O	HIF activator 25
O=C(C[n+]1cc(Br)cc2ccccc21)c1ccc(Cl)cc1	AHR act 73
N#Cc1c(SCC(N)=O)nc2c(c1-c1ccncc1)CCCC2	none
Cc1cccnc1Nc1nc(-c2ccc(O)cc2O)cs1	AHR act 60.8
Cc1cccc(-c2cc3c(N=O)c4ccccc4c-3n[nH]2)c1	AHR act 127
COc1ccccc1Nc1nc(-c2sc(NC(=O)c3cccc(Cl)c3)nc2C)cs1	none (no result: PLC-gamma1 inh, HGIII-sPLA2 inh, PLC-beta3 inh)
COc1cccc(/C=N/Nc2nc3ccccc3[nH]2)c1OC	none
O=C(/C=C(\Nc1cc(Cl)c(F)c(Cl)c1)c1ccccc1)c1ccccc1	none (no result: AHR act, HIF activator, CR mimetic SO)
COc1cc(OC)cc(-c2c(-c3cccs3)c3cc(-c4ccn[nH]4)ccc3n2C)c1	AHR act 63.9 (no result: HIF activator)
OCCc1c[nH]c2ccccc12	none
Cc1c(C(=O)OC2CCCC2)[nH]c2c1C(=O)CC(c1ccco1)C2 (configuration not stated)	AHR act 57
Nn1c(SCC(=O)Nc2ccc(F)cc2)nnc1-c1ccccn1	AHR act 48
Oc1ccccc1CNc1cnc2ccccc2c1	AHR act 48.9
CCC(C)c1ccc(NC(=O)Nc2cccnc2)cc1 (configuration not stated)	AHR act 78.9
COc1cc(/C=N/Nc2snc(SC)c2C#N)ccc1O	AHR act 73
O=[N+]([O-])c1ccc(O)c(/C=N/Nc2ccccn2)c1	HIF activator 63.2
COc1ccc2ccccc2c1C=NNC(=O)CN1CCN(Cc2ccccc2)CC1	none (no result: AHR act, HIF activator, CR mimetic SO)
Cc1ccc2nc(/C=C/c3cccc(F)c3)ccc2c1	AHR act 48
COc1ccc(-n2c(C)cc(C(=O)CCl)c2C)cc1	HIF activator 15.9
CCCCn1c(SCC(=O)Nc2cc(C)on2)nnc1-c1cccs1	none
Cc1cc(Br)ccc1SCC(=O)Nc1cccnc1	none
CSc1ccccc1OCc1cc(C(=O)NC(C)Cc2cccc(C)n2)no1 (configuration not stated)	AHR act 53
CCOc1ccc(C(=O)Nc2ccc(N3CCN(C)CC3)cc2)cc1Br	AHR act 57.3
